Screening results: PubChem, several laboratories
In the library only some 4.8% were active in any assay of this set; here they are far more common.
TIM10 inh: growth inhibitors of isogenic TIM10 control yeast, primary screen, counter-screen for tim10-1 yeast inhibitor project, luminescence, uHTS. S. cerevisiae TIM10 strain growth, BacTiter-Glo luminescence, 24 h. inhibition, % at 10 µM. 330,000 compounds, 1.4% hits;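 active = inhibition of 40% or more at the single tested concentration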;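 note: wild-type TIM10 isogenic control strain grown at permissive 25 °C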
tim23-1 inh: growth inhibitors of tim23-1 mutant yeast, primary screen, luminescence, uHTS; S. cerevisiae tim23-1 growth, BacTiter-Glo luminescence, 24 h; inhibition, % at 20 µM; 330,000 compounds, 1.3% hits; AID 463212, 2010;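 active = growth inhibition of the mutant yeast at or above 50%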;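 note: temperature-sensitive mutant grown at 25 °C; plate controls were DMSO-treated mutant yeast for no effect and medium wells lacking yeast for full effect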
SKKanGAS inh: S. pyogenes SKKanGAS growth inhibitors in kanamycin, primary screen, streptokinase expression inhibitor project, SKKanGAS strain, BacTiter-Glo luminescence. 6 h. 300,000 compounds, 1.3% hits. inhibition, % at 7.5 µM;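 active = mean replicate score, as percent of positive control median, at least 50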;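 note: strain carries kanamycin resistance gene driven by streptokinase promoter and grows in 40 µg/ml kanamycin; loss of luminescence reflects streptokinase promoter inhibition or plain growth inhibition; 0% = median of DMSO wells and 100% = positive control at its reference dose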
NALP1 yeast inh: NALP1 inflammasome inhibitors in reconstituted yeast, colorimetric, S. cerevisiae, triplicate retest | S. cerevisiae NALP1/ASC/caspase-1 growth, X-gal OD620, 72 h | 280,000 compounds, 0.61% hits | inhibition, % at 10 µM; in the data active = inhibition mostly above about 24%, no sharp cut-off; inactive = mostly below about 32%
PfHsp90 yeast 2: growth inhibition of PfHsp90-expressing yeast, primary screen, antimalarial PfHsp90 inhibitor project, S. cerevisiae, BacTiter-Glo luminescence, single point, set 2; BacTiter-Glo ATP, 48 h; yeast lacking PDR1 and PDR3 efflux regulators; inhibition, % at 9.4 µM; 310,000 compounds, 0.32% hits;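 active = every replicate shows inhibition above about 80%, whatever the replicate mean, limit read from the data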;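 note: 0% = DMSO neutral controls and 100% = 20 µM radicicol positive controls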
tim10-1 inh: growth inhibitors of tim10-1 mutant yeast, primary screen, luminescence, uHTS; S. cerevisiae tim10-1 ts strain growth, BacTiter-Glo, 24 h; inhibition, % at 20 µM; 330,000 compounds, 2.2% hits; AID 463190, 2010;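 active = inhibition of at least 40%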;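 note: mutant grown at 25 °C; 0% = DMSO wells with yeast and 100% = wells holding no yeast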
tim10-1 confirm: growth inhibitors of tim10-1 mutant yeast, confirmation, single concentration, luminescence, S. cerevisiae; 7,400 compounds, 56% hits; shares compounds with tim10-1 inh; AID 463213, 2010; S. cerevisiae tim10-1 ts strain growth, BacTiter-Glo, 24 h; inhibition, % at 20 µM;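 active = inhibition of yeast growth at or above a set limit in either of two repeat tests at 20 µM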;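 note: tim10-1 mutant grown at permissive 25 °C to find synthetic lethal compounds; 0% = DMSO yeast wells and 100% = medium wells without yeast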
tim10 confirm: growth inhibitors of wild-type TIM10 yeast, confirmation, counter-screen for tim10-1 synthetic lethality project, single concentration, luminescence, S. cerevisiae; shares compounds with TIM10 inh; S. cerevisiae tim10 strain growth, BacTiter-Glo luminescence, 24 h; inhibition, % at 10 µM; 4,600 compounds, 63% hits;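 active = inhibition of yeast growth at or above a set limit in either of two replicates at 10 µM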;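 note: this counterscreen used the strain with wild-type TIM10; 0% = yeast with DMSO and 100% = medium wells lacking yeast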
tim23-1 conf: tim23-1 mutant yeast growth inhibitors, confirmation, luminescence, single concentration; shares compounds with tim23-1 inh; AID 463218, 2010; inhibition, % at 20 µM; 4,400 compounds, 83% hits; S. cerevisiae tim23-1 growth, BacTiter-Glo luminescence, 24 h;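 active = inhibition above about 39% in either of two replicate wells at 20 µM, limit read from the data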;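 note: temperature-sensitive tim23-1 mutant grown at 25 °C; 0% = DMSO wells with yeast and 100% = medium wells without yeast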
* = called active by the depositor.

How did CNc1nc(SCc2ccccc2Cl)nc2c1CCCC2 do in these assays?
TIM10 inh: 46.3*; tim23-1 inh: 54.3*; SKKanGAS inh: 34.0; NALP1 yeast inh: 112.3*; PfHsp90 yeast 2: -20.4; tim10-1 inh: 41.9*; tim10-1 confirm: 42.9*; tim10 confirm: 44.7*; tim23-1 conf: 59.7*

What do the screens show for `CCOC(=O)c1c2c(c(=S)n(-c3ccccc3)c1N)CCC2`?
TIM10 inh: -0.4; tim23-1 inh: 58.2*; SKKanGAS inh: 4.6; NALP1 yeast inh: 25.7; PfHsp90 yeast 2: -0.2; tim10-1 inh: 54.0*; tim10-1 confirm: 37.0*; tim23-1 conf: 66.8*

Results for Cc1cccnc1Nc1nc(-c2ccc(O)cc2O)cs1 ?
TIM10 inh: 30.6; tim23-1 inh: 88.4*; SKKanGAS inh: 12.7; NALP1 yeast inh: -33.0; PfHsp90 yeast 2: -19.6; tim10-1 inh: 43.7*; tim10-1 confirm: 28.4; tim23-1 conf: 52.5*

What do the screens show for `CN(C)CCNc1ncnc2oc(-c3ccccc3)c(-c3ccccc3)c12`?
TIM10 inh: 14.3; tim23-1 inh: -6.2; SKKanGAS inh: 4.8; NALP1 yeast inh: 9.8; PfHsp90 yeast 2: 10.9; tim10-1 inh: 18.9

How did COc1ccc(CN2CCN(Cc3cc(=O)oc4cc(C)ccc34)CC2)c(OC)c1OC do in these assays?
TIM10 inh: 8.3; tim23-1 inh: 2.8; SKKanGAS inh: -1.4; NALP1 yeast inh: 16.9; PfHsp90 yeast 2: -6.3; tim10-1 inh: 7.6

Results for COc1ccccc1CN(Cc1nc2ccccc2c(=O)[nH]1)C(=O)Nc1ccc(C)cc1 ?
TIM10 inh: 55.2*; tim23-1 inh: 59.4*; SKKanGAS inh: 4.9; NALP1 yeast inh: 16.5; PfHsp90 yeast 2: -10.6; tim10-1 inh: 42.8*; tim10-1 confirm: 38.2*; tim10 confirm: 40.3*; tim23-1 conf: 51.3*

What do the screens show for `CC(=O)c1ccc2c(c1)N(CCCN1CCC(CCO)CC1)c1ccccc1S2`?
TIM10 inh: 8.6; tim23-1 inh: -32.0; PfHsp90 yeast 2: -4.4; tim10-1 inh: -11.1

How did CN(C)c1ccc(/C=C(/C(=O)c2ccc(Cl)cc2Cl)n2cncn2)cc1 do in these assays?
TIM10 inh: 51.0*; tim23-1 inh: 54.2*; SKKanGAS inh: 5.1; PfHsp90 yeast 2: -8.4; tim10-1 inh: 52.8*; tim10-1 confirm: 40.7*; tim10 confirm: -26.4; tim23-1 conf: 56.2*

What do the screens show for `O=c1cc(CN2CCc3ccccc32)c2ccc(O)cc2o1`?
TIM10 inh: 20.2; tim23-1 inh: 51.2*; SKKanGAS inh: -4.9; NALP1 yeast inh: 7.7; PfHsp90 yeast 2: 2.7; tim10-1 inh: 43.9*; tim10-1 confirm: 32.0*; tim23-1 conf: 48.5*

What do the screens show for `Cc1cc(C)c2cc(C)c(SCC(=O)NCc3ccco3)nc2c1`?
TIM10 inh: 31.8; tim23-1 inh: 50.2*; SKKanGAS inh: -0.3; NALP1 yeast inh: 6.5; PfHsp90 yeast 2: -12.8; tim10-1 inh: 43.8*; tim10-1 confirm: 43.0*; tim23-1 conf: 56.0*

Results for Cn1c(O)c(N=NC(=O)C2COc3ccccc3O2)c2ccccc21 (stereo not given) ?
TIM10 inh: 20.9; tim23-1 inh: 39.3; SKKanGAS inh: 8.8; NALP1 yeast inh: -5.5; PfHsp90 yeast 2: 5.8; tim10-1 inh: 21.8
